Assay results as given in PubChem BioAssay (Tox21).
Records with an inconclusive call do not appear. Values without a mark were called inactive. Active and inactive are the calls of the source. The call rests on the fitted dose curve. Bridge positions count the residues as written; N and C are the ends. Square brackets hold non-standard residues; d marks the D form. Peptide text beside a SMILES is read from it. hArg = N=C(N)NCCCC[C@H](N)C(=O)O; Mpa = O=C(O)CCS

Test: cAMP Responsive Elements (CRE) small molecule agonists, cell-based qHTS assay (AID 1963590)
Conditions: CRE-bla HEK293T, beta-lactamase FRET ratio, 3 h; series mostly up to 92.4 µM; activation: at the top concentration
Excerpt: U.S. Tox21 Program National Center for Advancing Translational Sciences [NCATS] Division of Preclinical Innovation [DPI] U.S. Environmental Protection Agency [EPA] National Institutes of Environmental Health Sciences [NIEHS] National Toxicology Program [NTP] U.S. Food and Drug Administration [FDA] Tox21 Assay Overview: CREB (cyclic-AMP Responsive Element Binding Protein) is a cellular transcription factor. It binds to certain DNA sequences called cAMP Responsive Elements (CRE) and regulates the transcription of the genes. […] This cell line can be used to find agonists/antagonists of the cyclic AMP signaling pathway. The activation of the report gene under culture conditions can be detected by fluorescence intensity. This cell line has been used to screen the Tox21 10K compound library to identify agonists that induce oxidative stress.
Tox21 Assay Protocol Summary: CRE-bla Hek 293T cells were suspended in assay medium (DMEM containing 10% dialyzed FBS, 0.1 mM NEAA, 1 mM sodium pyruvate and 25 mM HEPES) and dispensed at 2,000 cells/5 uL /well into 1536-well black wall/clear bottom plates using a Multidrop Combi (ThermoFisher Scientific, Waltham, MA) dispenser. After the assay plates were incubated at 37 C/5% CO2 for 18 hrs, 23 nL of compounds dissolved in DMSO, positive controls or DMSO only was transferred to the assay plate by a pintool workstation (Kalypsys, San Diego, CA). After the plates were incubated at 37 C/5% CO2 for 3 hrs, 1 uL of LiveBLAzer B/G FRET substrate (Invitrogen, Carlsbad, CA) was added to each well using Bioraptr Flying Reagent Dispenser (FRD, Aurora Discovery, San Diego, CA). The plates were incubated at room temperature for 2 h.
On the % scale 0 is the no-effect control and ±100 the full control effect.

Row | SMILES | activation | Potency
1 | O=C(O)CCSSCCC(=O)O | -2.97% | –
2 | N[C@@H](CCC(=O)O)C(=O)O | -1.03% | –
3 | CN(C)CC[C@@H](c1ccc(Cl)cc1)c1ccccn1 | -0.249% [at 42.5 µM] | –
4 | CCCCCCCCCCCCCCCS(=O)(=O)Oc1ccccc1 | 0.105% [at 42.5 µM] | –
5 | Cc1ccc(Br)cc1 | -0.453% | –
6 | CC(C)(C)c1cc(CO)cc(C(C)(C)C)c1O | -0.0318% | –
7 | CNCc1ccc(NC(=O)c2c[nH]c3c2C(=O)CCC3)cc1 | 5.14% | –
8 | CCO[Si](CC(C)C)(OCC)OCC | -2.3% | –
9 | O=C(c1ccccc1)C1CCCCC1 | 0.86% | –
10 | NC(=O)[C@@H]1CSSCCC(=O)N[C@@H](CCCCN=C(N)N)C(=O)NCC(=O)N[C@@H](CC(=O)O)C(=O)N[C@@H](Cc2c[nH]c3ccccc23)C(=O)N2CCC[C@H]2C(=O)N1 ([Mpa][hArg]GDWPC-NH2; disulfide 1-7) | 1.19% [at 42.5 µM] | –
11 | Nc1ccc([N+](=O)[O-])c(N)c1 | -2.66% | –
12 | COC(=O)CC(=O)C(C)(C)C | -0.801% | –
13 | O=C(O)CN(CCOCCOCCN(CC(=O)O)CC(=O)O)CC(=O)O | -1.26% [at 0.349 µM] | –
14 | CC1(C)CC(=O)CC(C)(C)N1 | 0.252% | –
15 | Cn1c(NCCN(CCO)CCCc2ccc([N+](=O)[O-])cc2)cc(=O)n(C)c1=O | -2.34% [at 42.5 µM] | –
16 | OCCCS | -0.782% | –
17 | NC(CCC(=O)O)C(=O)O (stereo not given) | -0.25% | –
18 | CNCCCC1c2ccccc2C=Cc2ccccc21 | 4.56% [at 42.5 µM] | –
19 | CC[N+](CC)(CC(=O)Nc1c(C)cccc1C)Cc1ccccc1 (tested in a mixture with another compound) | 0.443% [at 42.5 µM] | –
20 | CCCCCCCCCCCCN1CCCC1=O | -0.138% | –

Row | SMILES | activation | Potency
21 | CN(C)CCC(c1ccc(Cl)cc1)c1ccccn1 (stereo not given) | – | inactive
22 | CCCCCC(C)O (stereo not given) | -0.0118% | –
23 | CCN(Cc1cccc(S(=O)(=O)O)c1)c1ccc(C(=C2C=CC(=[N+](CC)Cc3cccc(S(=O)(=O)[O-])c3)C=C2)c2ccccc2)cc1 | -0.387% [at 42.5 µM] | –
24 | C=CCc1cc(S(=O)(=O)c2ccc(O)c(CC=C)c2)ccc1O | 13.2% | –
25 | COCc1nnc(-c2ccc[n+]([O-])c2)n1-c1c(Cl)c(Cl)cc2[nH]c(=O)c(=O)[nH]c12 | 0.066% | –
26 | CCCC(=O)OC(C)(C)Cc1ccccc1 | -0.704% | –
27 | CC(=O)Oc1cccc(C)c1 | 0.151% [at 42.5 µM] | –
28 | CCC(C)O (stereo not given) | -0.341% | –
29 | O=C(O)CNC(=O)CNC(=O)CNC(=O)CSC(=O)c1ccccc1 | 0.0759% [at 42.5 µM] | –
30 | C=Cc1ccc(S(=O)(=O)O)cc1 | 7.1% | –
31 | C=CCCC(=O)O | 0.568% | –
32 | CCCCCCCCC(CCCCCC)C(=O)O (stereo not given) | 0.0659% | –
33 | C=C[Si](OC)(OC)OC | -0.384% | –
34 | CC(C)(N)C#N | -0.501% | –
35 | O=C1[C@@H]2[C@H]3CC[C@H](C3)[C@@H]2C(=O)N1CCCCN1CCN(c2ncccn2)CC1 | 1.57% [at 42.5 µM] | –
36 | COc1cccc2c1C(=O)c1c(O)c3c(c(O)c1C2=O)C[C@@](O)(C(=O)CO)C[C@@H]3O[C@H]1C[C@H](N)[C@H](O[C@@H]2CCCCO2)[C@H](C)O1 | -4.33% [at 42.5 µM] | –
37 | C1=CC2C3C=CC(C3)C2C1 (stereo not given) | 5.6% | –
38 | CC(C)CCCCCCN | -0.989% | –
39 | O=C(OC[C@H]1O[C@@H](OC(=O)c2cc(O)c(O)c(OC(=O)c3cc(O)c(O)c(O)c3)c2)[C@H](OC(=O)c2cc(O)c(O)c(OC(=O)c3cc(O)c(O)c(O)c3)c2)[C@@H](OC(=O)c2cc(O)c(O)c(OC(=O)c3cc(O)c(O)c(O)c3)c2)[C@@H]1OC(=O)c1cc(O)c(O)c(OC(=O)c2cc(O)c(O)c(O)c2)c1)c1cc(O)c(O)c(OC(=O)c2cc(O)c(O)c(O)c2)c1 | 4.01% [at 19 µM] | –
40 | O=C(Cl)c1ccc(F)c(Cl)c1 | -0.326% | –
